# Hits are enriched below; roughly 9.9% of the tested compounds scored in any of these assays.
# JMJD2E inh: qHTS Assay for Inhibitors of Human Jumonji Domain Containing 2E (JMJD2E). Lysine-specific demethylase 4E (Homo sapiens), B2RXH2. JMJD2E catalytic domain, FDH-coupled NADH fluorescence (FDH is formaldehyde dehydrogenase). Potency, µM (highest dose often 57.1 µM), without a hit: at the top dose activity change, negative = inhibition, hits mostly inhibitors. hit rate 1.6% among 230,000. AID 2147, 2009; active = well fitted inhibition curve with a large enough effect, not every such curve was filed as active; inconclusive = small, poorly fitted or top-dose-only effect, or another doubt; inactive = no such curve, though single readings can be large or run the other way;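 also: 0% = wells with enzyme and -100% = buffer wells without enzyme; nearly all actives have a fitted effect of over 50% in size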
# ALDH1A1 inh: qHTS Assay for Inhibitors of Aldehyde Dehydrogenase 1 (ALDH1A1); Potency, µM (series often up to 75.3 µM), for inactives: at the top dose activity, negative = inhibition, usual class: inhibitors; Purified ALDH1A1, NADH fluorescence, propionaldehyde substrate; hit rate 7.3% among 220,000; Aldehyde dehydrogenase 1A1 (Homo sapiens), P00352; active = well fitted inhibition curve with a large enough effect, not every such curve was filed as active; inconclusive = small, poorly fitted or top-dose-only effect, or another doubt; inactive = no such curve, though single readings can be large or run the other way;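 also: plate controls were no enzyme wells and a reference inhibitor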
# Tau ThT inhib: qHTS for Inhibitors of Tau Fibril Formation, Thioflavin T Binding; Potency, µM (series often up to 57.4 µM), for the others: top-dose activity, negative = inhibition, most hits filed as inhibitors; hit rate 2.1% among 270,000; recombinant tau K18 P301L, heparin-induced fibrillization, ThT fluorescence; Microtubule-associated protein tau (Homo sapiens), P10636; also: nearly all actives have a fitted effect of over 55% in size
# Target sequence (P10636 561-689 P618L limits assumed): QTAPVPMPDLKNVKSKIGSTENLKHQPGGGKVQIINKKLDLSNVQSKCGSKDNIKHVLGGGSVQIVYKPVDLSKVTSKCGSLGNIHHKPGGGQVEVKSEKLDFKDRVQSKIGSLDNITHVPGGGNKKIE
#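 Using a mix of unlabeled (15 uM) and Alexa 594-labeled (0.24 uM) tau K18 P301L, heparin-triggered fibrillization over 6 hr at 37 C was scored by ThT fluorescence.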
# HPGD inh: qHTS Assay for Inhibitors of HPGD (15-Hydroxyprostaglandin Dehydrogenase) | 15-hydroxyprostaglandin dehydrogenase [NAD(+)] (Homo sapiens), P15428 | purified HPGD, NADH fluorescence kinetic, PGE2 substrate | Potency, µM, inactives show top-dose activity change, negative = inhibition, usual class: inhibitors | hit rate 4.3% among 150,000 | AID 894, 2007; active = well fitted inhibition curve with a large enough effect, not every such curve was filed as active; inconclusive = small, poorly fitted or top-dose-only effect, or another doubt; inactive = no such curve, though single readings can be large or run the other way
# Target sequence (P15428 whole entry, looked up): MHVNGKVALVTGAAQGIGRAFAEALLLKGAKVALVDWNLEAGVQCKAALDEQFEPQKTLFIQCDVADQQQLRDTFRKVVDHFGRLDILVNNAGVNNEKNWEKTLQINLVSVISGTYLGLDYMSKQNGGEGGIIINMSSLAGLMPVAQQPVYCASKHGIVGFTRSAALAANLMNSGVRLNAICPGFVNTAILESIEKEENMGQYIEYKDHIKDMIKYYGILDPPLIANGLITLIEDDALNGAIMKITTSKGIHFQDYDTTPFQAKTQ
#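 NADH formation kinetics: reaction with 30 uM PGE2 and 1 mM NAD+ (final), 20 nM enzyme, Tris-HCl pH 8 with Tween 20, after 15 min compound preincubation at room temperature. Fluorescence change, last versus first of five reads.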
# Tau fluor counter: Counterscreen qHTS for Inhibitors of Tau Fibril Formation, Fluorescence Polarization; tau K18 P301L Alexa594 fluorescence, heparin fibrillization; Potency, µM (titrated, usually from 57.7 µM), without a hit: at the top dose activity change, negative = decrease; hit rate 0.93% among 280,000; AID 1463, 2008; also: nearly all actives have a fitted effect of over 55% in size
#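 Human tau K18 P301L (15 uM unlabeled, 0.24 uM Alexa 594-labeled) in 100 mM sodium acetate pH 7 with 20 uM heparin, 6 hr at 37 C. ThT 30 uM added, 1 hr ambient; Alexa 594 FP and total fluorescence read at 555/632 nm.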
# Tau fibril FP: qHTS for Inhibitors of Tau Fibril Formation, Fluorescence Polarization. AID 1468, 2008. hit rate 0.39% among 280,000. Potency, µM (highest dose often 57.7 µM), inactives show top-dose activity, negative = inhibition, most hits filed as inhibitors. Microtubule-associated protein tau (Homo sapiens), P10636. K18 P301L tau heparin fibrillization, Alexa594 FP, 6 h; also: nearly all actives have a fitted effect of over 55% in size
#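 FP of Alexa 594-tau after heparin (20 uM) induction. Substrate: human K18 P301L, 15 uM unlabeled, 0.24 uM labeled. Buffer 100 mM sodium acetate pH 7. 6 hr, 37 C.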
# Active calls of the source: *; u = inconclusive; x = no result given; [ ] = remark or other dose. Unless noted, calls follow the shape of the dose curve; as a rule, active = well fitted curve in the direction sought with a large enough effect; inconclusive = small, poorly fitted or top-dose-only effect, or another doubt; inactive = no such curve, though single readings can be large; an effect the other way counts as inactive or inconclusive. Unless noted, % is scaled to controls: 0 for no effect and ±100 for the full control effect; potency is read from the fitted curve at half-maximal effect.
SMILES,JMJD2E inh,ALDH1A1 inh,Tau ThT inhib,HPGD inh,Tau fluor counter,Tau fibril FP
CC(=O)Nc1ccc(S(=O)(=O)NC2(C(F)(F)F)C(=O)Nc3c2c(=O)[nH]c(=O)n3-c2ccc(C)c(C)c2)cc1 (stereo unspecified),x,x,0%,x,-4%,-5%
Cc1cc(/C=C(\C#N)C(=O)Nc2ccccc2)c(C)n1-c1ccc(C(=O)O)cc1,u,1µM*,-17%,x,-9%,2%
O=C(Nc1cccc(C(F)(F)F)c1)c1cc(S(=O)(=O)N2CCCC2)c[nH]1,x,x,-5%,x,-9%,2%
CC(=O)Nc1sc2c(c1C(N)=O)CCC2,u,5%,1%,-23%,5%,8%
N#Cc1c(/N=C/c2cc3ccccc3s2)sc2c1CCC2,u,25µM*,1.3µM*,-17%,-7%,-1%
CCC(C)n1c(-c2cccc(S(=O)(=O)N(CC)CC)c2)n[nH]c1=S (stereo unspecified),u,13µM*,-3%,x,-7%,1%
CCOc1ccc(C(=O)c2cnc3ccccc3c2N2CCN(CC)CC2)cc1,-11%,8.9µM*,-9%,x,-9%,-1%
COc1ccc(S(=O)(=O)N2CCCCCC2)cc1C(=O)OCc1c(C)noc1C,2%,14µM*,-1%,1%,-15%,15%
O=C(Nc1ccc(Cl)cc1)C1CCN(c2nc3ccccc3nc2C(F)(F)F)CC1,x,x,5%,x,-8%,-14%
COc1c(O)cc2c(=O)oc3c(OC)c(O)cc4c(=O)oc1c2c34,7.1µM*,u,u,5µM*,-27%,-1%
COc1ccc(NC(=O)CSc2nc(-c3ccc(OC)cc3)[nH]c2-c2ccc(F)cc2)cc1,x,x,-9%,x,u,-9%
CC(C)CO/N=C1/[C@H]2O[C@@H]2[C@@H](O)[C@H]2[C@H]1CCn1c(=O)n(Cc3cc4c(cc3Cl)OCO4)c(=O)n12,x,1%[13.5 µM],-4%[11.5 µM],x,-5%[11.6 µM],-5%[11.6 µM]
CCC(C)Sc1nc2c(c(=O)[nH]c(=O)n2C)n1CC(O)COc1ccccc1C (stereo unspecified),u,14µM*,-15%,40µM*,-4%,-7%
COc1ccccc1CNC(=O)c1ccc(Br)o1,-4%,u,-20%[81.4 µM],40µM*,-19%[81.3 µM],-12%[81.3 µM]
CC(=O)Cn1cnc2sc(-c3ccccc3)cc2c1=O,u,-9%,-19%,-14%,-13%,3%
O=C(CN1CCN(c2ccccn2)CC1)N1c2ccccc2Sc2ccc(C(F)(F)F)cc21,u,7.9µM*,-10%,-15%,-6%,3%
C=CCNC(=S)NNc1nc(Nc2ccccc2)nc(N2CCCCC2)n1,1%,16µM*,-17%,x,-26%,-5%
C[C@]12C[C@@](C)(C=C1/C=C/c1ccccc1)C(=O)C[C@H]2c1ccccc1,13%,6%,1%,-4%,-5%,-1%
O=c1c(S(=O)(=O)c2ccccc2)cn(Cc2ccccc2)c2cc(N3CCOCC3)c(F)cc12,x,x,-11%,x,-11%,9%
COc1ccc(N/C(=C(/C(Cl)=C(Cl)Cl)[N+](=O)[O-])n2nnc3ccccc32)cc1,u,16µM*,u,-21%,-24%,3%
Cc1ccc(-n2c(C)cc(C(=O)CSc3nncs3)c2C)cc1,u,6%,u,25µM*,-13%,3%
COc1ccc(S(=O)(=O)c2nnn(-c3cc(Cl)c(OC)cc3OC)c2C)cc1,x,x,-2%,x,u,-10%
CN(C)c1ncc2nc(-c3cn(C)c4ccccc34)c(=O)n(C[C@H]3CCCO3)c2n1,x,-3%,x,x,x,x
N#C/C(=C\c1ccc(-c2ccccc2[N+](=O)[O-])o1)C(=O)Nc1nc(-c2cccs2)cs1,-2%,1.8µM*,2.8µM*,-14%,u,0%
COc1cc(/C=C/C(=O)c2ccc(NS(=O)(=O)c3ccc(C)cc3)cc2)ccc1OC(F)F,-2%,-2%,15%,16µM*,10%,-8%
SMILES,JMJD2E inh,ALDH1A1 inh,Tau ThT inhib,HPGD inh,Tau fluor counter,Tau fibril FP
COc1ccc2oc(/C=C/N(C)C)c(C(=O)c3ccc(Cl)cc3)c2c1,4%,-7%,-9%,x,-12%,-14%
CCCCc1nnc(SCCSc2nnc(CCCC)n2N)n1N,0%,18µM*,3%,-12%,0%,-5%
COc1ccc(C2CC(=O)N3CN(c4ccccc4F)CSC3=C2C#N)cc1OC (stereo unspecified),28µM*,7.1µM*,28µM*,u,-24%,u
O=C(O)c1ccc(Nc2cc(Cl)c3nonc3c2[N+](=O)[O-])cc1,-8%,4%,7.1µM*,x,u,-2%
COc1ccccc1OCC(=O)n1cc(C(=O)c2cc(Cl)cc(Cl)c2O)cn1,-26%,-1%,-6%,18µM*,-2%,2%
CN1/C(=C\C(=O)c2cccnc2)C(C)(C)c2ccccc21,9%,4%,0%,-2%,-4%,0%
C=CCn1c(-c2ccccc2OC)n[nH]c1=S,-3%,6%,-2%,-11%,1%,2%
Cn1c(=O)c2c(nc(SCc3cccnc3)n2Cc2ccc(F)cc2)n(C)c1=O,0%,u,-6%,40µM*,-7%,-1%
CCOC(=O)CCNC(=O)c1ccccc1Br,7%,4%,-4%,18µM*,-2%,-4%
CCN(CC)C[C@@H](O)c1ccc2ccc3ccccc3c2c1,x,10%[13.5 µM],x,-1%,x,x
O=C(Nc1ccc(Cl)cc1)Nc1ccc2c(c1)N1CCN=C1S2,1%,5%,-15%,-6%,14µM*[quencher],-11%
COc1cc(NS(C)(=O)=O)c(OC)cc1NC(=O)c1ccccc1,2%,25µM*,-17%,-7%,-15%,2%
Cc1ccc(SC2=C(Sc3ccc(C)cc3)C(=O)c3ccccc3C2=O)cc1,-13%,x,3.2µM*,x,2.5µM*[quencher],14µM*
Oc1c(C(Nc2cccc(C(F)(F)F)c2)c2ccncc2)ccc2cccnc12 (stereo unspecified),u,18µM*,u,x,-5%,10%
COC(=O)CN1C(=S)N(c2ccc(OC)cc2)C(=O)/C1=C/c1ccc(OC)cc1,-4%,4%,5%,x,2%,-7%

# Assay outcomes from PubChem.
